Screens (PubChem)
Mcl1-Noxa inh: Mcl-1/Noxa interaction inhibition. 220,000 tested, 1.5% active. AID 1022. TR-FRET Mcl-1/Noxa peptide binding, 2 h. inhibition, % at 21.7 µM;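 active = compounds that cut the protein-peptide binding signal by more than 50% relative to plate controls in a single-dose test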;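 also: His-tagged Mcl-1 with rhodamine Noxa BH3 peptide and terbium anti-His antibody; 0% = Mcl-1 plus Noxa peptide wells and 100% = peptide-only wells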
Target sequence (Q07820 whole entry, looked up): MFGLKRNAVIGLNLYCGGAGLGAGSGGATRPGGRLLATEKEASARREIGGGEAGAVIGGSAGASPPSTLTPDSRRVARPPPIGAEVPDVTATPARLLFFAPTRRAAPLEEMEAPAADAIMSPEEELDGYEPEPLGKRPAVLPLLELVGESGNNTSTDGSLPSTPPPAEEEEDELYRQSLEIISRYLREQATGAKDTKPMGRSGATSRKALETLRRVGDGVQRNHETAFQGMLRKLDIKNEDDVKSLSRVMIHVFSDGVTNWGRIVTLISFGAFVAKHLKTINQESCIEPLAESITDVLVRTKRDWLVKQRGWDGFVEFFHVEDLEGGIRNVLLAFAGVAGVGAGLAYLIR
Bim-Mcl-1: inhibitors of Bim-Mcl-1 interaction, human; Q07820; Bead-based flow cytometry, Bim peptide-Mcl-1 binding; inhibition, % at 10 µM; 190,000 tested, 0.1% active; in the data active = inhibition above about 40%;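 also: 0% = no compound tracer wells and 100% = peptide blocker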
Mcl1 Bid PPI: disrupts binding of human Mcl-1 to Bid peptide; Q07820; TR-FRET Mcl-1/Bid-Dy647 peptide binding, 1536-well; inhibition, % at 21.7 µM; 220,000 tested, 0.97% active; AID 1021;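 active = compounds that cut the binding signal by more than half at the single screening dose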;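 also: His-tagged Mcl-1 with europium anti-His antibody binding Bid BH3 peptide; 0% = Mcl-1 plus peptide wells and 100% = peptide-only wells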
14-3-3 Bad inh: disrupts binding of bovine 14-3-3 zeta to phospho-Bad peptide | P63103 | TR-FRET 14-3-3zeta/Dy647-pBad peptide displacement, 1 h | inhibition, % at 21.7 µM | 220,000 tested, 0.71% active | AID 781;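 active = inhibition above about 70%, limit read from the data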;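 also: 0% = full 14-3-3 plus peptide FRET controls and 100% = background without 14-3-3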
Target sequence (P63103 whole entry, looked up): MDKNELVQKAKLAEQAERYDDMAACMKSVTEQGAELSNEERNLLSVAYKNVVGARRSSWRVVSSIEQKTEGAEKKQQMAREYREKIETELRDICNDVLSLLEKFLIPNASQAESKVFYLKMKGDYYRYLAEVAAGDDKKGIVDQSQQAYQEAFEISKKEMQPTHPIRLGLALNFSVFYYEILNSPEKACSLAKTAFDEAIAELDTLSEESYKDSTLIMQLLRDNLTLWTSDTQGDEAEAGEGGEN
MCL1-BIM inh: disrupts human MCL1 binding to BIM-BH3 peptide; Q07820; GST-MCL1 / FITC-Bim-BH3 fluorescence polarization; inhibition, % at 10.9 µM; 320,000 tested, 0.68% active;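 active = inhibition above the mean inhibition of all tested compounds plus 3 SD, set per campaign, cut at about 40% in these data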;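 also: 0% = DMSO wells and 100% = unlabeled Bim-BH3 peptide control; higher means more loss of mP so more displacement of Bim peptide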
* = called active by the depositor; . = no result shown; [ ] = dose if it differs, or a comment. A selection: hits, their analogues and other compounds. The true share with any hit is near 2.5%.

SMILES | Mcl1-Noxa inh | Bim-Mcl-1 | Mcl1 Bid PPI | 14-3-3 Bad inh | MCL1-BIM inh
Cc1cc(N2CCOCC2)nc2cc(O)ccc12 | -1.3 | -6.0 | -17.7 | 79.8* | 4.7
CC(C)OC(=O)Nc1ccc2c(c1)N(C(=O)N1CCN(C)CC1)c1ccccc1CC2 | 51.4* | . | 12.2 | 23.3 | 7.2
CCO[C@H]1OC(C(=O)N2CCN(Cc3ccccc3)CC2)=C[C@@H](C)[C@@H]1CCCO | -11.6 | 1.0 | -3.9 | 2.6 | 2.6
O=[N+]([O-])c1cccc(S(=O)(=O)NCC2CCCO2)c1 (stereo not given) | -12.9 | 51.0* | -20.2 | -0.1 | 3.6
CCCCCN(C(=O)CCC(=O)OCc1cccc(C)c1)c1c(N)n(CCCC)c(=O)[nH]c1=O | . | . | . | . | -1.1
CC(=O)n1cc(Nc2ccc([N+](=O)[O-])cc2)c2ccccc21 | 65.5* | 0.0 | 20.3 | 18.9 | 9.0
Fc1ccccc1-c1csc(-c2cccnc2)n1 | . | . | . | . | -6.0
O=C(COc1ccc2ccccc2c1Br)NC(=S)Nc1cccc(CO)c1 | 5.0 | -4.0 | 52.2* | 41.8 | -0.1
CCN1/C(=C/C=C/c2oc3ccc4ccccc4c3[n+]2CC)Oc2ccc3ccccc3c21 | 20.5 | 24.0 | 89.3* | 91.0* | 134.6*
COC(=O)c1ccc(OCC(O)CN2C(=O)c3ccccc3S2(=O)=O)cc1 (stereo not given) | 13.8 | -2.0 | 3.1 | 7.1 | 1.9
O=C(CN1C(=O)/C(=C\c2ccc(F)cc2)Oc2ccccc21)N1CCN(c2ccccn2)CC1 | -21.8 | -4.0 | 9.3 | 8.1 | 2.5
Nc1ccc(N2CCN(c3ccc(F)cc3)CC2)cc1 | 60.5* | 1.0 | -30.1 | -4.5 | 13.1
CC(C)c1cc(O)c(-c2ccccc2)c(=O)n1-c1ccc(Cl)cc1 | 16.1 | . | 14.7 | 18.4 | -5.3
Cc1ccc(-c2nnc3ccc(SC(C)C(=O)O)nn23)cc1 (stereo not given) | 77.6* | -2.0 | -7.9 | 5.8 | -0.2
CCN(CCCNC(=O)c1ccc(N2CCCC2=O)cc1)c1cccc(C)c1 | 1.7 | 0.0 | -38.5 | 80.1* | 3.6
CC1(OC(=O)C2CCCC2)C(=O)C=C2C=C(c3ccsc3)OC=C2C1=O (stereo not given) | 51.1* | . | -17.4 | 2.3 | 23.6
Cc1ccc(/C=C2\Oc3c(ccc(O)c3CN3CCN(CCO)CC3)C2=O)cc1 | 7.0 | 0.0 | -10.2 | -8.2 | 36.6
O=C(c1ccc(Cl)cc1)C1C2C(=O)N(c3ccccc3)C(=O)C2C2CCCN21 (stereo not given) | 6.8 | 1.0 | -80.5 | 6.6 | .
CN(C)C1(CNC(=O)C2CCC(=O)N(Cc3ccc(Cl)cc3)C2)CCCCC1 (stereo not given) | . | . | . | . | -4.9
COc1ccc2nc(SCC(=O)N3CCCCC3)c(C#N)cc2c1 | 22.1 | -3.0 | -27.3 | -10.9 | 4.3
O=C(COc1ccccc1O)Nc1ccccc1Cl | -10.7 | -1.0 | -28.0 | 11.0 | 1.0
O=C(NC1CCCCC1)C(c1cccs1)N(C(=O)c1ccccn1)c1ccccc1 (stereo not given) | 3.5 | -7.0 | -1.2 | -16.5 | 2.3
NNC(=O)c1oc2nc(-c3ccco3)cc(-c3ccco3)c2c1N | 61.6* | . | -105.0 | -6.8 | -44.5
O=C(CN1CCN(CCN2C(=O)c3cccc4cccc(c34)C2=O)CC1)c1ccc(F)cc1 | 18.2 | -1.0 | 97.8* | -9.5 | 11.6
O=C(c1cc(=O)c2ccccc2o1)N1CCN(c2cccc(Cl)c2)CC1 | 7.9 | 2.0 | -8.5 | -2.0 | 1.4
SMILES | Mcl1-Noxa inh | Bim-Mcl-1 | Mcl1 Bid PPI | 14-3-3 Bad inh | MCL1-BIM inh
Cc1cccc(OCC(=O)Nc2ccccc2-c2ccccc2)c1 | 18.8 | -5.0 | -18.4 | -4.1 | -11.4
S=c1[nH]nc(-c2cccnc2)n1/N=C/C=C/c1ccco1 | 6.4 | 4.0 | -58.8 | -6.5 | 22.5
COc1cc(C(=O)NCc2ccc(C(=O)NCC(OC)OC)cc2)cc(OC)c1OC | 2.0 | 0.0 | 64.0* | 72.2* | -6.2
COc1cc(/C=C2/SC(=S)N(Cc3ccccc3)C2=O)cc(Cl)c1O | . | . | . | . | 9.1
O=C1Nc2ccccc2/C1=N\N=C\c1ccc(O)c(O)c1 | 65.4* | . | -40.1 | -2.5 | 25.1
Cc1c(NC(=S)NC(NC(=O)C(C)C)C(Cl)(Cl)Cl)c(=O)n(-c2ccccc2)n1C (stereo not given) | 2.5 | -3.0 | 95.8* | 6.9 | 6.4
CCOC(=O)c1cc(-c2ccco2)nc2c1c(C)nn2-c1ccccc1 | 56.1* | 5.0 | 14.5 | -14.7 | 9.4
O=C1/C(=C/c2ccco2)SC(=S)N1c1cccnc1 | 94.1* | . | 24.1 | 85.0* | .
Oc1cc(-n2cccn2)c(O)cc1-n1cccn1 | 69.8* | . | -241.2 | 3.2 | 8.5
COc1ccc(N2CCN(Cc3nc(-c4ccc(Cl)cc4Cl)no3)CC2)cc1 | 56.3* | -1.0 | -78.8 | -7.3 | 1.2
Cc1nc2ccccc2n1C(=O)c1ccccc1[N+](=O)[O-] | -1.0 | -4.0 | 52.3* | 9.6 | -7.6
COc1cccc(OC)c1OCC(O)CN1CCN(c2ccccc2)CC1 (stereo not given) | 15.8 | 1.0 | -25.0 | 71.9* | -9.8
O=C1c2cc([N+](=O)[O-])cc3cc([N+](=O)[O-])cc(c23)C(=O)N1c1ccccn1 | 12.5 | -6.0 | 20.7 | 19.0 | 14.1
COc1ccc(CN=C2NC(=O)CC(C(=O)Nc3ccc(F)cc3)S2)cc1 (stereo not given) | 10.4 | 0.0 | -14.2 | 86.3*[fluorescence artefact?] | 0.9
CC(C)NC(=O)c1ccccc1NC(=O)C1COc2ccccc2O1 (stereo not given) | 0.9 | -3.0 | -6.5 | -0.1 | 5.3
COc1cccc(CNC(=O)Cn2c(=O)n(CCC(=O)N3CCCCC3)c(=O)c3sccc32)c1 | . | . | . | . | -3.5
COc1cc(NC(=O)C/C(C)=N/NC(=O)Cc2ccc(Cl)cc2)c(OC)cc1Cl | 10.9 | 0.0 | -25.5 | 8.9 | 8.0
O=C(/C=C/c1ccc(Cl)cc1Cl)c1ccc[nH]1 | 17.5 | 0.0 | -8.3 | -22.0 | 7.0
Cc1ccc([N+](=O)[O-])cc1N=C(c1cccc(Br)c1)N1CCOCC1 | 15.0 | -5.0 | -10.5 | 0.9 | -6.4
CC(=O)Nc1sc2c(c1C(c1ccc(F)cc1)N1CCOCC1)CCCC2 (stereo not given) | -9.5 | -2.0 | -56.1 | 9.5 | 9.0
CC1=CC2=NC(=O)/C(=C/c3coc4ccc(Cl)cc4c3=O)C(=N)N2O1 | 5.9 | . | -25.4 | -1.2 | -40.5
CC(Sc1ccc(Cl)cc1)C(=O)NNC(=O)c1ccncc1 (stereo not given) | . | . | . | . | -4.3
CCOC(=O)N1CCN(C(=O)c2cccc(F)c2)CC1 | 16.1 | 1.0 | -20.5 | -11.6 | 1.5
COc1ccc(CCNC(=O)COc2ccc(S(=O)(=O)N3CCCC3)cc2)cc1 | 10.6 | -1.0 | -16.5 | -10.0 | -7.0
O=C(Nc1ccc2ccccc2c1)c1ccc(Cl)cc1Cl | -1.0 | . | -22.6 | 4.1 | -4.4
CCOC(=O)C1CCCN(C(=O)Cn2sc3nc(C)cc(C)c3c2=O)C1 (stereo not given) | 56.5* | -5.0 | -22.4 | 0.2 | 0.6
O=C(/C=C/c1cccc2ccccc12)N1CCOCC1 | 1.1 | . | -10.2 | 0.7 | -0.1
COc1ccc2cc(CN(CC3CCCO3)C(=O)Nc3ccccc3OC)c(=O)[nH]c2c1 (stereo not given) | 5.8 | 0.0 | -13.9 | -4.0 | -2.9
CC1(c2ccccc2)CC(C)(C)N2C(=O)C3(C(C#N)=C(N)Oc4cc(O)ccc43)c3cccc1c32 (stereo not given) | 1.4 | 0.0 | 60.9* | -3.5 | -4.8
Cc1ccc2nc3nc(NCC4CCCO4)c(C(=O)NC4CCCC4)cc3c(=O)n2c1 (stereo not given) | 15.1 | 0.0 | 1.8 | 1.4 | 2.4
